Results filed as inconclusive are left out. Activity calls are given as the source filed them. Unless noted, calls come from the whole dose curve; as a rule, active = well fitted curve in the direction sought with a large enough effect in the repeat runs; inconclusive = weak or mixed curves; inactive = no such curve, though single readings can be large; an effect the other way counts as inactive or inconclusive.
What was measured:
[1] = qHTS assay to identify aromatase inhibitors - cell viability counter screen (AID 743084);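 note: cells stimulated with testosterone during compound exposure; nearly all actives have a fitted effect of over 55% in size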
[2] = target: Aryl hydrocarbon receptor (Homo sapiens) (UniProt P35869); assay: qHTS assay to identify small molecule that activate the aryl hydrocarbon receptor (AhR) signaling pathway (AID 743085);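 note: HG2L7.5c1 human HepG2 liver cells with stably integrated DRE-driven firefly reporter; series mostly up to about 70 µM; nearly all actives have a fitted effect of over 15% in size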
Sequence of Aryl hydrocarbon receptor (Homo sapiens) (P35869 whole entry, looked up): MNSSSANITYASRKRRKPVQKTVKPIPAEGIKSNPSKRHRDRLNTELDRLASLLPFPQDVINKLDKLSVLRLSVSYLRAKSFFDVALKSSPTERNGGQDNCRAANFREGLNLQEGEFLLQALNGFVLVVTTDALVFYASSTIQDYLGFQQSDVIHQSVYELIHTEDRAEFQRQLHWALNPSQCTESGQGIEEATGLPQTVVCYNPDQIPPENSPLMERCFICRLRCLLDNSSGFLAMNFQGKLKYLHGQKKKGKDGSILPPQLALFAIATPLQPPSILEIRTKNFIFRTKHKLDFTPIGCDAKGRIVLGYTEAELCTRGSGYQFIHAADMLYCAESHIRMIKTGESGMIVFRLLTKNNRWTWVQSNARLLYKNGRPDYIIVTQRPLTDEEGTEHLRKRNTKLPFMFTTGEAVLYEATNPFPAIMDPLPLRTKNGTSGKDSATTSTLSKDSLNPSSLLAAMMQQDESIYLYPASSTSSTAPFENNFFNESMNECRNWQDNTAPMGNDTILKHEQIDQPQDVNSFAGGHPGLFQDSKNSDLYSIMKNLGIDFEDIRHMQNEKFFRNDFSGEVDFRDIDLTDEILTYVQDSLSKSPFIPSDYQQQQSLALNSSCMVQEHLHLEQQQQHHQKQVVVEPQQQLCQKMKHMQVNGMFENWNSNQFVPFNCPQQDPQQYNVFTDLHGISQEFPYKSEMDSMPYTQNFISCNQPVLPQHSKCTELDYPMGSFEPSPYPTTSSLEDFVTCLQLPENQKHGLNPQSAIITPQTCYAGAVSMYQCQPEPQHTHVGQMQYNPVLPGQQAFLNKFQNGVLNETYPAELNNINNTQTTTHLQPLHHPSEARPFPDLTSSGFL
How it was run: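 Cell line HG2L7.5c1 (human hepatoma, 20× DRE-luc). Plated, 5 h 37C, compound/DMSO added, 24 h 37C. CellTiter-Fluor 30 min 37C → fluorescence; then ONE-Glo 30 min RT → luminescence.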

[3] = qHTS assay to identify small molecule that activate the aryl hydrocarbon receptor (AhR) signaling pathway - cell viability counter screen (AID 743086);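 note: HepG2 liver cells carrying the AhR DRE luciferase reporter; series mostly up to about 70 µM; nearly all actives have a fitted effect of over 45% in size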
How it was run: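 HepG2-AhR-luc (HG2L7.5c1) cells, 4000/well, treated 24 h at 37 C with compound; viability measured as CellTiter-Fluor fluorescence after 30 min in the same wells as the luciferase read.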

[4] = target: Peroxisome proliferator-activated receptor gamma (Homo sapiens) (UniProt P37231); assay: qHTS assay to identify small molecule agonists of the peroxisome proliferator-activated receptor gamma (PPARg) signaling pathway (AID 743094; active = well fitted activation curve with a large enough effect in the signal ratio in the repeat runs, not every such curve was filed as active; the % refers to the signal ratio)
Sequence of Peroxisome proliferator-activated receptor gamma (Homo sapiens) (P37231 whole entry, looked up): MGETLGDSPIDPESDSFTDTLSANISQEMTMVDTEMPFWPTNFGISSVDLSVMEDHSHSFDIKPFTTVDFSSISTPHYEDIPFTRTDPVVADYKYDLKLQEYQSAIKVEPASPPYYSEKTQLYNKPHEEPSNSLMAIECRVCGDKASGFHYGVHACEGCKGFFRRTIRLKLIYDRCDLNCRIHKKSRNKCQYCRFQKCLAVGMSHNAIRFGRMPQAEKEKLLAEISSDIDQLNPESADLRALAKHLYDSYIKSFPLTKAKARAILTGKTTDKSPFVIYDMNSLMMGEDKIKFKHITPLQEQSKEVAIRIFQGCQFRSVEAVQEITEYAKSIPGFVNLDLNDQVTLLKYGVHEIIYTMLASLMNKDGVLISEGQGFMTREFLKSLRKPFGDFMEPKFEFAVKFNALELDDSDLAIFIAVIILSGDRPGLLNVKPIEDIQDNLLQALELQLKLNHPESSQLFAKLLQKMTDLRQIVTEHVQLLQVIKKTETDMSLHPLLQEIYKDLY
How it was run: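 Cell-based bla reporter, HEK293H background, PPARg-driven UAS. Pre-incubation 5 h, 37C, 5% CO2. Compound 17 h, 37C. Substrate 1 h RT; fluorescence.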

[5] = qHTS assay to identify small molecule antagonists of the peroxisome proliferator-activated receptor gamma (PPARg) signaling pathway - cell viability counter screen (AID 743194); note: nearly all actives have a fitted effect of over 55% in size
How it was run: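 Cytotoxicity counter screen in PPARg-bla HEK293H cells, same wells as reporter assay. Compounds plus 50 nM rosiglitazone (final) for 17 h at 37 C, then viability read by CellTiter-Glo luminescence.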

[6] = qHTS assay for small molecule agonists of the antioxidant response element (ARE) signaling pathway (AID 743202; active = well fitted activation curve with a large enough effect in the signal ratio in the repeat runs, not every such curve was filed as active; the % refers to the signal ratio)
How it was run: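 HepG2 ARE-bla cells; 16 h treatment at 37 C; FRET-based beta-lactamase fluorescence read after 2 h substrate incubation at room temperature.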

[7] = qHTS assay for small molecule agonists of the antioxidant response element (ARE) signaling pathway - cell viability counter screen (AID 743203; calls by dose curve; note: nearly all actives have a fitted effect of over 55% in size)
How it was run: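 Measured in the same wells as the beta-lactamase ARE reporter, this read-out is CellTiter-Glo luminescence from HepG2 ARE-bla cells given compounds for 16 hrs.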

[8] = qHTS assay for small molecule activators of the heat shock response signaling pathway - cell viability counter screen (AID 743209); note: nearly all actives have a fitted effect of over 50% in size
How it was run: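 Same-well multiplex: after 2.5 h room-temperature incubation with LiveBLAzer B/G substrate and fluorescence reading, CellTiter-Glo reagent was added to HSE-bla HeLa cells that had received compound for 5 h at 37 C; luminescence read after 30 min.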

[9] = qHTS assay for small molecule activators of the heat shock response signaling pathway (AID 743210; active = well fitted activation curve with a large enough effect in the signal ratio in the repeat runs, with a control signal flat, not every such curve was filed as active; the % refers to the signal ratio;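 note: HeLa cells with beta-lactamase reporter driven by heat shock elements; series mostly up to about 63 µM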)
How it was run: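 Following overnight attachment, HSE-bla HeLa cells received test compounds for 5 h at 37 C; beta-lactamase activity was then detected via FRET substrate fluorescence.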

[10] = qHTS assay to identify small molecule agonists of the peroxisome proliferator-activated receptor delta (PPARd) signaling pathway - cell viability counter screen (AID 743211); note: nearly all actives have a fitted effect of over 55% in size
How it was run: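 HEK293H PPARd-bla, 3000 cells/well; 5 h preincubation 37C/5% CO2; cpd in DMSO, 17 h 37C; B/G FRET substrate 2 h RT; CellTiter-Glo 30 min RT, luminescence.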

[11] = target: Peroxisome proliferator-activated receptor delta (Homo sapiens) (UniProt Q03181); assay: qHTS assay to identify small molecule agonists of the peroxisome proliferator-activated receptor delta (PPARd) signaling pathway (AID 743212; calls by dose curve)
Sequence of Peroxisome proliferator-activated receptor delta (Homo sapiens) (Q03181 whole entry, looked up): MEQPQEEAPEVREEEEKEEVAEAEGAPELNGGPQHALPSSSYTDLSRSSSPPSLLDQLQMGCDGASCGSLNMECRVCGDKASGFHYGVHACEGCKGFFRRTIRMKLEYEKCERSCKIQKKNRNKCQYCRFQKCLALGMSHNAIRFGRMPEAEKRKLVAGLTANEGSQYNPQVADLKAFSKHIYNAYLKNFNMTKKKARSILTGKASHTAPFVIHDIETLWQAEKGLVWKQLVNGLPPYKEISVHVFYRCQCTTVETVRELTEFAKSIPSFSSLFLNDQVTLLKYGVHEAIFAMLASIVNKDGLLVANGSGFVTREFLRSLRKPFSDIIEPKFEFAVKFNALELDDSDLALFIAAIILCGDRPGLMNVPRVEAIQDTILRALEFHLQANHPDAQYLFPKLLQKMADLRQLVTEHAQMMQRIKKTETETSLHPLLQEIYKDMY
How it was run: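 Tox21 library screened in GeneBLAzer PPARd UAS-bla HEK293H cells. After compound treatment at 37 C, a FRET-based beta-lactamase substrate was applied for 2 h and fluorescence recorded.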

[12] = qHTS assay to identify small molecule antagonists of the peroxisome proliferator-activated receptor delta (PPARd) signaling pathway - cell viability counter screen (AID 743213); note: nearly all actives have a fitted effect of over 50% in size
How it was run: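 PPARd-bla HEK293H cells (3000/well) got compound plus 300 nM L165041 agonist for 17 h at 37 C. Viability in the same wells came from CellTiter-Glo luminescence after 30 min at room temperature.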

[13] = target: Bile acid receptor (Homo sapiens) (UniProt Q96RI1); assay: qHTS assay to identify small molecule antagonists of the farnesoid-X-receptor (FXR) signaling pathway (AID 743217; active = well fitted inhibition curve with a large enough effect in the signal ratio in the repeat runs, not every such curve was filed as active; the % refers to the signal ratio)
Sequence of Bile acid receptor (Homo sapiens) (Q96RI1 whole entry, looked up): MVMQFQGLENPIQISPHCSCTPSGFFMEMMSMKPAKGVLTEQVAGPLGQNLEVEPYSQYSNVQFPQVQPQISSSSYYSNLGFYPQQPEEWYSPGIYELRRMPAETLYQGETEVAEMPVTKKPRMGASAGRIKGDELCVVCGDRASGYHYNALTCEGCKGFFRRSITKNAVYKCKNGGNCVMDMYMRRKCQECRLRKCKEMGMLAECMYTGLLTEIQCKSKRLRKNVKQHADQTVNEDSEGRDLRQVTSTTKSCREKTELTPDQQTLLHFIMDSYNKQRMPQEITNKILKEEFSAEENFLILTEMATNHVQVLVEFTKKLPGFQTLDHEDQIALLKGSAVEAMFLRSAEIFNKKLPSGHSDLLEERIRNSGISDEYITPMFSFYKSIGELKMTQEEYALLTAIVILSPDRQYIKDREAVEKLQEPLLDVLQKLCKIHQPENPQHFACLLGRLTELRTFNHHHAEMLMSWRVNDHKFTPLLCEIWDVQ
How it was run: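 FRET fluorescence after 2 h room-temperature LiveBLAzer loading gives the readout. Prior step: FXR-bla HEK 293T cells, seeded and incubated 5 h, received test compounds plus 50 uM final CDCA for 16 h at 37 °C.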

[14] = qHTS assay to identify small molecule agonists of the farnesoid-X-receptor (FXR) signaling pathway - cell viability counter screen (AID 743218); note: nearly all actives have a fitted effect of over 45% in size
How it was run: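 Readout: CellTiter-Glo luminescence, 30 min RT, multiplexed after the FXR-bla FRET reading. HEK 293T FXR-UAS-bla cells received compound 5 h post-plating and were incubated 16 h at 37 C.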

[15] = target: Bile acid receptor (Homo sapiens) (UniProt Q96RI1); assay: qHTS assay to identify small molecule agonists of the farnesoid-X-receptor (FXR) signaling pathway (AID 743220; active = well fitted activation curve with a large enough effect in the signal ratio in the repeat runs, not every such curve was filed as active; the % refers to the signal ratio)
How it was run: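 FXR-UAS-bla HEK 293T cells carrying a UAS-driven beta-lactamase reporter were plated for 5 h at 37C/5% CO2, then exposed to DMSO-dissolved Tox21 10K compounds for 16 h at 37C. A LiveBLAzer B/G FRET substrate was loaded for 2 h at room temperature before fluorescence reading.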

[16] = qHTS assay to identify small molecule antagonists of the farnesoid-X-receptor (FXR) signaling pathway - cell viability counter screen (AID 743221; active = well fitted cell-killing curve with a large enough effect in the repeat runs, not every such curve was filed as active; note: nearly all actives have a fitted effect of over 50% in size)
How it was run: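 Luminescence from CellTiter-Glo measures cytotoxicity in GeneBLAzer FXR-UAS-bla HEK 293T cells. Cells were exposed to compounds with 50 uM chenodeoxycholic acid (final) for 16 h at 37 C, in wells also used for the reporter readout.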

[17] = target: Vitamin D3 receptor (Homo sapiens) (UniProt P11473); assay: qHTS assay to identify small molecule agonists of the vitamin D receptor (VDR) signaling pathway (AID 743222; calls by dose curve)
Sequence of Vitamin D3 receptor (Homo sapiens) (P11473 whole entry, looked up): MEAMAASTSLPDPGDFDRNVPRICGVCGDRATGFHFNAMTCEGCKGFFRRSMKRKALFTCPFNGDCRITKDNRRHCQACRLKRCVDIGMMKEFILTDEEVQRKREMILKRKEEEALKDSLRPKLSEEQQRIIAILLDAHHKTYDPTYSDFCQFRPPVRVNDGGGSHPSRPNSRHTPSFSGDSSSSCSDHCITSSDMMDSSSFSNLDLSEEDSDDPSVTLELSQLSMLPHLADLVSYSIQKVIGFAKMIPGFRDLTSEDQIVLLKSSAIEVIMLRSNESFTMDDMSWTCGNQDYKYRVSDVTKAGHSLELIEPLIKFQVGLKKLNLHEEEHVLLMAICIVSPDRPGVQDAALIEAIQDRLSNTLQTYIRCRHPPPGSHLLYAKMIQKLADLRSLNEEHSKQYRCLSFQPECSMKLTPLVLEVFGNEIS
How it was run: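 Following 4 h attachment at 37C, VDR-bla cells (2,000 per well) received DMSO-dissolved compounds or controls. After 16 h incubation, LiveBLAzer B/G FRET substrate was added and fluorescence read 2 h later at room temperature.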

[18] = target: Vitamin D3 receptor (Homo sapiens) (UniProt P11473); assay: qHTS assay to identify small molecule antagonists of the vitamin D receptor (VDR) signaling pathway (AID 743223; active = well fitted inhibition curve with a large enough effect in the signal ratio in the repeat runs, not every such curve was filed as active; the % refers to the signal ratio)
How it was run: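 Antagonist mode uses 1alpha,25-dihydroxyvitamin D3 at 3 nM final as stimulus. VDR-bla cells receive compounds in DMSO, incubate 16 h at 37C, then a beta-lactamase FRET substrate for 2 h at room temperature before fluorescence measurement.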

[19] = target: Peroxisome proliferator-activated receptor delta (Homo sapiens) (UniProt Q03181); assay: qHTS assay to identify small molecule antagonists of the peroxisome proliferator-activated receptor delta (PPARd) signaling pathway (AID 743215; active = well fitted inhibition curve with a large enough effect in the signal ratio in the repeat runs, not every such curve was filed as active; the % refers to the signal ratio;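 note: cells stimulated with agonist L165041 at 300 nM final during compound exposure; series mostly up to about 62 µM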)
How it was run: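 Fluorescence from cleaved LiveBLAzer B/G FRET substrate (2 h, room temperature) reports PPARd-driven beta-lactamase in HEK293H UAS-bla cells. Cells had been treated 17 h at 37 C with compound plus 300 nM final L165041.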

Measured: Potency

CC(=O)c1ccc(O)cc1
not listed: [19]
inactive: all other assays above

CN1C(=O)CC[C@H]1c1cccnc1
not listed: [11] | [13] | [15] | [17] | [18] | [19]
inactive: all other assays above

CCCCCCC=O
not listed: [13] | [15] | [19]
inactive: all other assays above

CCCCCC(=O)O
not listed: [10] | [13] | [15]
inactive: all other assays above

OC1C(O)C(O)C(O)C(O)C1O (stereo not given)
inactive: all assays above

OCc1cccc(Oc2ccccc2)c1
not listed: [10]
inactive: all other assays above

CSc1ccc(Cl)cc1
not listed: [19]
inactive: all other assays above

COc1ccc(CCC(C)=O)cc1
not listed: [10]
inactive: all other assays above

C=C(C)[C@H]1CC=C(C)C(=O)C1
not listed: [10] | [11] | [13] | [15] | [19]
inactive: all other assays above
